As usually defined, the cell viability is a read-out of living cells in per cent, often relative to untreated cells.

Common to all, as to test: cell viability relative to vehicle control; higher = less cytotoxic
What all share (settings): 10 µM

The subject of test [1] is K562. An outline of the steps: (§1)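 Screening covered the Selleck bioactive, kinase and epigenetic probe libraries, less identity-inconsistent compounds, on CRISPR-edited mutant clones and isogenic wild-type clones of four leukaemia lines. Cells, at 2000 per well in 50 µL medium, received a single 10 µM acoustically dispensed dose. After 48 h the supernatant was removed and CellTiter-Glo luminescence was read. Viability was analysed in Genedata Screener as percent of the on-plate vehicle control.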

The subject of test [2] is MARIMO. A digest of the protocol: as §1
Test [3] deals with MOLM14. A digest of the protocol: as §1
Test [4] has as its system OCI-AML2. An outline of the steps:
as §1

“And” between values parts separate entries of the source, which are not always exact repeats. Equal entries are not always repeated. Structures can show the parent of a compound that is named as a salt.

In the case of `Cn1cc(C2=C(c3cn(CCCSC(=N)N)c4ccccc34)C(=O)NC2=O)c2ccccc21` [Ro 31-8220 Mesylate], the cell viability in test [1] (SRSF2 genotype: SRSF2 P95H/wt) is 4.21% and 2.6%; in test [1] (SRSF2 genotype: SRSF2 wt/wt), 3.72%; in test [2] (SRSF2 genotype: SRSF2 P95H/wt), 2.81%; in test [2] (SRSF2 genotype: SRSF2 wt/wt), 0.92%; in test [3] (SRSF2 genotype: SRSF2 P95H/wt), 0.22%; in test [3] (SRSF2 genotype: SRSF2 wt/wt), -0.01%. Besides, the cell viability is 0.07% in test [4] (SRSF2 genotype: P95H/wt) and 2.11% in test [4] (SRSF2 genotype: wt/wt).

In the case of `C[C@@H](CN1CC(=O)NC(=O)C1)N1CC(=O)NC(=O)C1` [Dexrazoxane Hydrochloride], the cell viability in test [1] (SRSF2 genotype: SRSF2 P95H/wt) is 99.3% and 102%; in test [1] (SRSF2 genotype: SRSF2 wt/wt) it was 97.5%; in test [2] (SRSF2 genotype: SRSF2 P95H/wt) it was 92.4%; in test [2] (SRSF2 genotype: SRSF2 wt/wt), 96.4%; in test [3] (SRSF2 genotype: SRSF2 P95H/wt), 70.5%; in test [3] (SRSF2 genotype: SRSF2 wt/wt) it was 78%. For the same molecule, the cell viability in test [4] (SRSF2 genotype: P95H/wt) worked out at 75.2%; in test [4] (SRSF2 genotype: wt/wt) it was 76.2%.

Turning to `COc1ccc(-c2ccc3ncc4c(c3c2)n(-c2ccc(N3CCNCC3)c(C(F)(F)F)c2)c(=O)n4C)cn1`, the cell viability in test [1] (SRSF2 genotype: SRSF2 P95H/wt) is 0.26% and 0.21%; in test [1] (SRSF2 genotype: SRSF2 wt/wt) it was 0.16%; in test [2] (SRSF2 genotype: SRSF2 P95H/wt), 0.25%; in test [2] (SRSF2 genotype: SRSF2 wt/wt), 0.28%; in test [3] (SRSF2 genotype: SRSF2 P95H/wt), 0.18%; in test [3] (SRSF2 genotype: SRSF2 wt/wt), 0.18%. Besides, the values for the cell viability in test [4] (SRSF2 genotype: P95H/wt) and in test [4] (SRSF2 genotype: wt/wt) were 0.11% and 0.16%, respectively.

In the case of `Cc1ccc(NCCN(C)CCNc2ccnc3cc(Cl)ccc23)c2c(=O)c3ccccc3sc12`, the cell viability was 75.8% and 92.5% in test [1] (SRSF2 genotype: SRSF2 P95H/wt); 76.6% in test [1] (SRSF2 genotype: SRSF2 wt/wt); 78% in test [2] (SRSF2 genotype: SRSF2 P95H/wt); 88.2% in test [2] (SRSF2 genotype: SRSF2 wt/wt); 81% in test [3] (SRSF2 genotype: SRSF2 P95H/wt); 79.7% in test [3] (SRSF2 genotype: SRSF2 wt/wt). Also, the cell viability stood at 85.9% in test [4] (SRSF2 genotype: P95H/wt) and 84% in test [4] (SRSF2 genotype: wt/wt).

Take `CN(C)CCCNC(=O)c1ccc(-c2cc(O)c3ncccc3c2)cc1`: the cell viability in test [1] (SRSF2 genotype: SRSF2 P95H/wt) is 55% and 32.1%; in test [1] (SRSF2 genotype: SRSF2 wt/wt) it was 47.3%; in test [2] (SRSF2 genotype: SRSF2 P95H/wt), 52.3%; in test [2] (SRSF2 genotype: SRSF2 wt/wt) it was 53%; in test [3] (SRSF2 genotype: SRSF2 P95H/wt), 40.7%; in test [3] (SRSF2 genotype: SRSF2 wt/wt) it was 24.9%. Besides, the cell viability in test [4] (SRSF2 genotype: P95H/wt) was 33%; in test [4] (SRSF2 genotype: wt/wt), 33.2%.

Regarding `C[C@@H](CC[C@@]1(O)O[C@H]2C[C@H]3[C@@H]4CC[C@@H]5C[C@@H](O[C@@H]6O[C@H](CO)[C@H](O)[C@H](O)[C@H]6O[C@@H]6O[C@H](CO)[C@@H](O)[C@H](O)[C@H]6O)CC[C@]5(C)[C@H]4CC[C@]3(C)[C@H]2[C@@H]1C)CO[C@@H]1O[C@H](CO)[C@@H](O)[C@H](O)[C@H]1O` [Timosaponin BII], the cell viability in test [1] (SRSF2 genotype: SRSF2 P95H/wt) is 93.3% and 90.7%; in test [1] (SRSF2 genotype: SRSF2 wt/wt), 89.5%; in test [2] (SRSF2 genotype: SRSF2 P95H/wt) it was 102%; in test [2] (SRSF2 genotype: SRSF2 wt/wt), 107%; in test [3] (SRSF2 genotype: SRSF2 P95H/wt), 96%; in test [3] (SRSF2 genotype: SRSF2 wt/wt), 93.5%. The cell viability was 49.8% in test [4] (SRSF2 genotype: P95H/wt) and 73.6% in test [4] (SRSF2 genotype: wt/wt).

For the molecule `Cc1[nH]cnc1CN1CCc2c(c3ccccc3n2C)C1=O` [Alosetron Hydrochloride], the cell viability is 93.1% and 95.7% in test [1] (SRSF2 genotype: SRSF2 P95H/wt); 88.6% in test [1] (SRSF2 genotype: SRSF2 wt/wt); 93.7% in test [2] (SRSF2 genotype: SRSF2 P95H/wt); 102% in test [2] (SRSF2 genotype: SRSF2 wt/wt); 93.2% in test [3] (SRSF2 genotype: SRSF2 P95H/wt); 100% in test [3] (SRSF2 genotype: SRSF2 wt/wt). Also, the values for the cell viability in test [4] (SRSF2 genotype: P95H/wt) and in test [4] (SRSF2 genotype: wt/wt) were 91.6% and 101%, respectively.

As to `NS(=O)(=O)c1cc(Cl)c(Cl)c(S(N)(=O)=O)c1` [Dichlorphenamide (Diclofenamide)], the cell viability in test [1] (SRSF2 genotype: SRSF2 P95H/wt) was 108% and 97%; in test [1] (SRSF2 genotype: SRSF2 wt/wt), 95.9%; in test [2] (SRSF2 genotype: SRSF2 P95H/wt), 91.9%; in test [2] (SRSF2 genotype: SRSF2 wt/wt), 102%; in test [3] (SRSF2 genotype: SRSF2 P95H/wt), 105%; in test [3] (SRSF2 genotype: SRSF2 wt/wt), 99.6%. Besides, the cell viability in test [4] (SRSF2 genotype: P95H/wt) turned out to be 93.4%; in test [4] (SRSF2 genotype: wt/wt), 103%.

On to `CCc1c(O)cc(O)c(C(=O)c2ccc(OCCN3CCOCC3)c(OC)c2)c1CC(=O)N(CCOC)CCOC`, for which the cell viability is 20.4% and 29.7% in test [1] (SRSF2 genotype: SRSF2 P95H/wt); 25.7% in test [1] (SRSF2 genotype: SRSF2 wt/wt); 29.3% in test [2] (SRSF2 genotype: SRSF2 P95H/wt); 25.4% in test [2] (SRSF2 genotype: SRSF2 wt/wt); 2.57% in test [3] (SRSF2 genotype: SRSF2 P95H/wt); 2.85% in test [3] (SRSF2 genotype: SRSF2 wt/wt). Also, the cell viability in test [4] (SRSF2 genotype: P95H/wt) was 19.3%; in test [4] (SRSF2 genotype: wt/wt) it was 21.8%.

In the case of `Cc1cc(-c2cc(C)c(NCCCS(=O)(=O)O)c(C)c2)cc(C)c1N`, the cell viability was 106% and 93.5% in test [1] (SRSF2 genotype: SRSF2 P95H/wt); 105% in test [1] (SRSF2 genotype: SRSF2 wt/wt); 96.3% in test [2] (SRSF2 genotype: SRSF2 P95H/wt); 111% in test [2] (SRSF2 genotype: SRSF2 wt/wt); 100% in test [3] (SRSF2 genotype: SRSF2 P95H/wt); 108% in test [3] (SRSF2 genotype: SRSF2 wt/wt). In addition, the cell viability in test [4] (SRSF2 genotype: P95H/wt) stood at 99.9%; in test [4] (SRSF2 genotype: wt/wt), 99%.
